Source: PubChem BioAssay (NCATS)
Unmarked numbers belong to inactive results. Inconclusive results are not listed. Entries that show only a call come without a potency. Active and inactive are the calls of the source. Unless noted, the call rests on the fitted dose curve; in most records, active means well fitted curve in the direction sought with a large enough effect; inconclusive means small, poorly fitted or top-dose-only effect, or another doubt; inactive means no such curve, though single readings can be large; an effect the other way counts as inactive or inconclusive.

Assays:
[1] = molecular target: T1, Hexokinase-4 (Homo sapiens) + Glucokinase regulatory protein (Homo sapiens) (UniProt P35557+Q14397); test: qHTS assay for inhibitors of recombinant human GCK-GKRP interaction: Diaphorase-coupled assay (AID 743205); settings: G6PDH/diaphorase resorufin fluorescence; series mostly up to 57.5 µM
How it was run: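 Inhibitors of the GCK–GKRP complex relieve GKRP suppression of GCK, detected through a G6PDH–diaphorase cascade reducing resazurin. Human GST-GCK and FLAG-GKRP are used at 10 nM with 5 mM glucose and 0.4 mM ATP.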

[2] = molecular target: T1, Hexokinase-4 (Homo sapiens) + Glucokinase regulatory protein (Homo sapiens); test: qHTS assay for inhibitors of recombinant human GCK-GKRP interaction: ADP-Glo assay (AID 743206); settings: ADP-Glo luminescence, 60 min; series mostly up to 76.9 µM
How it was run: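 GST-GCK and FLAG-GKRP (15 nM each in the dispensed mix, with 2 uM S6P) react with 0.4 mM ATP and 5 mM glucose (final) in Hepes pH 7.6 for 60 min at room temperature. ADP is measured by ADP-Glo luminescence.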

[3] = molecular target: T1, Hexokinase-4 (Homo sapiens) + Glucokinase regulatory protein (Homo sapiens); test: qHTS assay for inhibitors of recombinant human GCK-GKRP interaction: HTRF assay (AID 743207); settings: recombinant GCK-GKRP HTRF binding, 60 min, with sorbitol-6-phosphate; series mostly up to 57.5 µM
How it was run: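 Steps: dispense GCK–GKRP complex (5 nM each, GST- and FLAG-tagged) with 2 uM S6P; pin in compounds; add XL665/Eu-cryptate-labelled antibodies; incubate 60 min at room temperature; read time-resolved FRET at 665 and 615 nm.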

[4] = qHTS assay for measurement of the activity of small molecule inhibitors on Zika virus induced Caspase-3 activity in human iPSC derived neural progenitor cells (hNPCs) (AID 1224857); settings: hNPCs ZIKV-induced caspase-3/7, Caspase-Glo luminescence, 6 h; series mostly up to 45.7 µM; further: nearly all actives have a fitted effect of over 65% in size
How it was run: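 Cells were plated at 350 per well and grown 16 to 20 hours. Compound pretreatment lasted one hour, after which ZIKV (2 FFU/cell) was added for 6 hours. Percent inhibition was normalized between uninfected and infected controls.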

[5] = qHTS assay for measurement of the activity of small molecule inhibitors on Zika virus induced Caspase-3 activity in human astrocytoma cells (AID 1224859); settings: SNB-19 ZIKV-induced caspase-3/7, luminescence, 6 h; series mostly up to 45.7 µM
How it was run: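 Percent inhibition of virus-induced caspase-3/7 signal is calculated against uninfected and ZIKV-infected control cells. Cells are SNB-19, infected at 2 FFU/cell for 6 h after 1 h compound exposure.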

[6] = Natriuretic polypeptide receptor (hNpr1) antagonism - Pilot counterscreen GloSensor control cell line (AID 1347045; calls by dose curve); settings: HEK293 cGMP GloSensor cells, SNP-stimulated luminescence, 20 min; series mostly up to 38.3 µM
How it was run: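 HEK293 cells carrying the GloSensor cGMP sensor (GIP/pGS-40F) were loaded with 2% GloSensor reagent for 2 h, exposed to compounds for 30 min, and then stimulated with 50 uM sodium nitroprusside for 20 min at room temperature.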

[7] = molecular target: Atrial natriuretic peptide receptor 1 (Homo sapiens) (UniProt P16066); test: Natriuretic polypeptide receptor (hNpr1) antagonism - Pilot screen (AID 1347049; calls by dose curve;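 further: agonist-evoked cGMP luminescence read 20 min after hNppA addition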); settings: hNpr1 cells, antagonist mode cGMP read-out; series mostly up to 57.5 µM
How it was run: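 HEK293 cells co-expressing hNpr1 and the GloSensor pGS-40F cGMP luciferase sensor were preloaded with 2% GloSensor reagent for 2 h. Compounds were added for 30 min at room temperature, then cells were stimulated with 0.1 nM hNppA for 20 min before luminescence readout.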

[8] = molecular target: Atrial natriuretic peptide receptor 2 (Homo sapiens) (UniProt P20594); test: Natriuretic polypeptide receptor (hNpr2) antagonism - Pilot subtype selectivity assay (AID 1347050; calls by dose curve; further: potency means the concentration at half of the fitted maximal effect); settings: NPR2-expressing cells, cGMP antagonist-mode read-out; series mostly up to 38.3 µM
How it was run: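 cGMP-sensor HEK293/hNpr2 cells; 2% GloSensor reagent 2 h RT; compounds 30 min; baseline luminescence read; 1 nM hNppC agonist 20 min RT; final luminescence read by CCD camera. Antagonism = reduced post-agonist signal.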

[9] = qHTS Assay for Identifying Gametocytocidal Compounds (AID 743244);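 further: actives lower the fluorescent signal which means gametocytes are killed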; settings: P. falciparum 3D7 stage III-V gametocytes, alamarBlue, 72 h; max response: hits give low values
How it was run: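 3D7 gametocytes, stages III–V, 20,000/well; cpd 72 h, 37 °C/5% CO2; + alamarBlue 24 h; fluor. Ex 525/Em 598.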

[10] = P-glycoprotein substrates identified in KB-3-1 adenocarcinoma cell line, qHTS therapeutic library screen (AID 1346986); settings: KB-3-1 parental cells viability, CellTiter-Glo, 72 h; series mostly up to 44.5 µM; further: nearly all actives have a fitted effect of over 60% in size
How it was run: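 KB-3-1 parental cells and P-gp-overexpressing KB-8-5-11 (colchicine omitted during assay) plated at 500 cells/well, dosed in dose-response, incubated 72 h at 37 degree C. CellTiter-Glo luminescence read; KB-8-5-11 also tested with tariquidar.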

[11] = P-glycoprotein substrates identified in KB-8-5-11 adenocarcinoma cell line, qHTS therapeutic library screen (AID 1346987); settings: KB-8-5-11 (P-gp overexpressing) viability, CellTiter-Glo, 72 h; series mostly up to 44.5 µM; further: nearly all actives have a fitted effect of over 65% in size; further: potency means the concentration at half of the fitted maximal effect
How it was run: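 KB-8-5-11: colchicine-selected sub-line of KB-3-1 over-expressing P-gp; assay medium lacked colchicine. 72 h drug exposure at 37 degree C, CellTiter-Glo.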

Sequence of Atrial natriuretic peptide receptor 1 (Homo sapiens) (P16066 whole entry, looked up): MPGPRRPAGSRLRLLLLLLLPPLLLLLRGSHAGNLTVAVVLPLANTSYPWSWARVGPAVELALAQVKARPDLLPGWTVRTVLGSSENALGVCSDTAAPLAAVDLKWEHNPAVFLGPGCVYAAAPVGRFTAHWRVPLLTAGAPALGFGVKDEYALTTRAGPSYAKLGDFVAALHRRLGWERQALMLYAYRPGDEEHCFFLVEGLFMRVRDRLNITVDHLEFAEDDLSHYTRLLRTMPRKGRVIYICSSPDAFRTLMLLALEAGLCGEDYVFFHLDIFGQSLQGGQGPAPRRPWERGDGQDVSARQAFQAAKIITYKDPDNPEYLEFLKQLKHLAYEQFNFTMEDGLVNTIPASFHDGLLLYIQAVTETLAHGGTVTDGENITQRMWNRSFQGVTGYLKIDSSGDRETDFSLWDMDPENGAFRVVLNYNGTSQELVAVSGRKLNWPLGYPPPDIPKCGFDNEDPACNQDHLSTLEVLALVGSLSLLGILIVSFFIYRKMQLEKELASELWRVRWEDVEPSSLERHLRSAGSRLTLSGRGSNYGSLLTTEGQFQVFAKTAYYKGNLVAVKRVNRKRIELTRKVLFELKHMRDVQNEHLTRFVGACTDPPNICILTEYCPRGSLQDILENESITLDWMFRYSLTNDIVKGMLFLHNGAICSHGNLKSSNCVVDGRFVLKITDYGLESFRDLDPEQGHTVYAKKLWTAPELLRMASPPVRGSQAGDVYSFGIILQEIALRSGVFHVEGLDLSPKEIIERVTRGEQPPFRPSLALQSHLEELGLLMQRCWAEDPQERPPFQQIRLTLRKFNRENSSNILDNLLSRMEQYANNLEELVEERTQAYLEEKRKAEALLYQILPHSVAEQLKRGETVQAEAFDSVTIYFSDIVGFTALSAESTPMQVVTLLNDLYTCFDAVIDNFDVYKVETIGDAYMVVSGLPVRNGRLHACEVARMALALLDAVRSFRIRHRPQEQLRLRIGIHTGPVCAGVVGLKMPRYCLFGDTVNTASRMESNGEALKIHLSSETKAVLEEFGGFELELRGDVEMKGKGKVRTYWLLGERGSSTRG
Sequence of Atrial natriuretic peptide receptor 2 (Homo sapiens) (P20594 whole entry, looked up): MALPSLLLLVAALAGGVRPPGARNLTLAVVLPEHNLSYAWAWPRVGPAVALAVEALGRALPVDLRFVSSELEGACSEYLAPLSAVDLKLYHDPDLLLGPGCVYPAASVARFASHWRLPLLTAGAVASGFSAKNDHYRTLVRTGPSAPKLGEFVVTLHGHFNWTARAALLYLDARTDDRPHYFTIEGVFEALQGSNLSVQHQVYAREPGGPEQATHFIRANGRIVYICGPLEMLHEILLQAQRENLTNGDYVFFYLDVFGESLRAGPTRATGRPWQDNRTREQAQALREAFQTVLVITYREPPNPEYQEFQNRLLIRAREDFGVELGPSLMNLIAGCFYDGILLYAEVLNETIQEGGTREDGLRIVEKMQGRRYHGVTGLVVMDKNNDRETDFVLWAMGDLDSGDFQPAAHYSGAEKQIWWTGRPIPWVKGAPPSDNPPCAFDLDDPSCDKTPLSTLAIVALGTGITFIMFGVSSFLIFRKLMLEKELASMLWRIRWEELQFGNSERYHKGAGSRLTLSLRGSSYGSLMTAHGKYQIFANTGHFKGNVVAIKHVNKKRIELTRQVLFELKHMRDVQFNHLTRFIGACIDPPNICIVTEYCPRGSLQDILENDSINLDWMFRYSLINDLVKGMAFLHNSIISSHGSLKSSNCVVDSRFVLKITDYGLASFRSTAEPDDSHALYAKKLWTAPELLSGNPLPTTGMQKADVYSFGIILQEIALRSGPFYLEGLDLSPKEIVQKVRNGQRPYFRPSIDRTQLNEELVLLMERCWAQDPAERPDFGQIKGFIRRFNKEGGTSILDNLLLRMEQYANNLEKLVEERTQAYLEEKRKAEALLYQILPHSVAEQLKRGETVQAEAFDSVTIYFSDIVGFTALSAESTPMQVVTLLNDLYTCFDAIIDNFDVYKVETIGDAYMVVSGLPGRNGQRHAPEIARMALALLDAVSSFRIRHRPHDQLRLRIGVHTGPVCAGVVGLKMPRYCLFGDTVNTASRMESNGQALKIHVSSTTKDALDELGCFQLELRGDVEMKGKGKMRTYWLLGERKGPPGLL
T1 sequence (P35557 whole entry, looked up): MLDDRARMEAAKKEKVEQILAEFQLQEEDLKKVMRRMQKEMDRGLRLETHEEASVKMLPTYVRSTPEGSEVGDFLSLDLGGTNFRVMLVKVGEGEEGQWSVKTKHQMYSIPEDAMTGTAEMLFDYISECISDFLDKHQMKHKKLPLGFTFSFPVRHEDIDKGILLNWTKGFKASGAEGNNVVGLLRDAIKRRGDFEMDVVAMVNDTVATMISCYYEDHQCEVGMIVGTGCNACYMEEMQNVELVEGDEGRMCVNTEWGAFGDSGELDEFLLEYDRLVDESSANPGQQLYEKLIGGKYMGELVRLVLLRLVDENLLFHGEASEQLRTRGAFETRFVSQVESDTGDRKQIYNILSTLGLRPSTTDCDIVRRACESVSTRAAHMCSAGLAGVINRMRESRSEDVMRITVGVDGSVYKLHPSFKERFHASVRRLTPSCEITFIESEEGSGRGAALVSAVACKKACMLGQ
T1 sequence (Q14397 whole entry, looked up): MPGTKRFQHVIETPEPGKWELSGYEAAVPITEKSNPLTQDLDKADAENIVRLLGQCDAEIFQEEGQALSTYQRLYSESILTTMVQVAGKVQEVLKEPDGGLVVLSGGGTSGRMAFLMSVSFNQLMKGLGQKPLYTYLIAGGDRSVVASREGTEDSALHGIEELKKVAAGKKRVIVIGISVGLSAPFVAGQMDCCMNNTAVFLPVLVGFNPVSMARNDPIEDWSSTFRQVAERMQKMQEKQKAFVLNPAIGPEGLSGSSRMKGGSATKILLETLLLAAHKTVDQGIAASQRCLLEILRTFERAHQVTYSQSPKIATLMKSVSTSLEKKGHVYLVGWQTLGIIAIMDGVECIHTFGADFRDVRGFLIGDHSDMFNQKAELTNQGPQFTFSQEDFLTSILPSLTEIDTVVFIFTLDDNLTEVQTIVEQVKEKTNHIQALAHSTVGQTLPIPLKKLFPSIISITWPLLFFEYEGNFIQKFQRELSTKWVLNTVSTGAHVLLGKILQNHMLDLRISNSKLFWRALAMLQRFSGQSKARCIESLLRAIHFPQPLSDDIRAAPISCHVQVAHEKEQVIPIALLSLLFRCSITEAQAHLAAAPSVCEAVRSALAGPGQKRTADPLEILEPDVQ

| SMILES | Potency [1] | Potency [2] | Potency [3] | Potency [4] | Potency [5] | Potency [6] | Potency [7] | Potency [8] | max response [9] | Potency [10] | Potency [11] |
| --- | --- | --- | --- | --- | --- | --- | --- | --- | --- | --- | --- |
| OC1(c2ccc(Cl)cc2)CCN(Cc2c[nH]c3ccccc23)CC1 | inactive | inactive | inactive | inactive | inactive | inactive | inactive | inactive |  |  |  |
| CC(C)NC[C@H](O)COc1cccc2ccccc12 | inactive | inactive | inactive | inactive | inactive | inactive | inactive | inactive |  |  |  |
| CC(=O)O[C@H]1CC2(C)[C@@H](C[C@@H](O)[C@H]3[C@@]4(C)CC[C@@H](O)[C@@H](C)[C@@H]4CC[C@@]32C)C1=C(CCC=C(C)C)C(=O)O (stereo partly drawn) | inactive | inactive | inactive | inactive | inactive | inactive | inactive | inactive |  |  |  |
| Clc1nccc2c1ccc1ccccc12 | inactive | inactive | inactive | inactive | inactive | inactive | inactive | inactive |  |  |  |
| CCCCCCCCCCCCCCC[C@H](O)[C@H](N)CO | inactive | inactive | inactive | inactive | inactive | inactive | inactive | inactive |  |  |  |
| O=C1Nc2ccc(I)cc2/C1=C/c1cc(Br)c(O)c(Br)c1 |  | inactive | inactive | inactive | inactive |  | inactive | inactive | -8.13% | inactive | inactive |
| O=c1cc(O)cc(/C=C/c2ccc(O)c(O)c2)o1 | inactive | inactive | inactive | inactive | inactive | inactive | inactive | inactive |  |  |  |
| C[C@H](NC(=O)/C(C#N)=C/c1ccc(O)c(O)c1)c1ccccc1 | inactive | inactive | inactive | inactive | inactive | inactive | inactive | inactive |  |  |  |
| CN1CCCC1CCOC(C)(c1ccccc1)c1ccc(Cl)cc1 (stereo not drawn) | inactive | inactive | inactive | inactive | inactive | inactive | inactive | 11.7 µM (active) |  |  |  |
| C[C@](Cc1ccc(O)c(O)c1)(NN)C(=O)O | inactive | inactive | inactive | inactive | inactive | inactive | inactive | inactive |  |  |  |
| CN(C)S(=O)(=O)c1ccc2c(c1)/C(=C/c1cc3c([nH]1)CCCC3)C(=O)N2 | inactive | inactive | inactive | inactive | inactive |  |  |  | -2.03% |  | 6.51 µM (active) |
